aSyn rescue = rescues yeast growth from alpha-synuclein toxicity; Yeast expressing alpha-synuclein, growth rescue, BacTiter-Glo, 24 h; Potency, µM (highest dose often 46.1 µM), for the others: at the top dose growth rescue (activation), usual class: activators; actives 0.14% (n = 370,000); further: % of control where 0% means no effect; nearly all actives have a fitted effect of over 65% in size
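Rescue of yeast growth: cells expressing toxic alpha-synuclein, induced in galactose at OD600 0.02, incubated with compound 24 h at 30 C. ATP luminescence quantified growth; inhibitors of toxicity appear as activators.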
TDP43 rescue = TDP-43 toxicity inhibition in yeast; TDP-43 expressing yeast growth rescue, BacTiter-Glo, 24 h; Potency, µM (doses to about 46.1 µM), inactives show at the top dose growth rescue (activation), usual class: activators; actives 1.8% (n = 410,000); AID 652104; further: % of control where 0% means no effect; nearly all actives have a fitted effect of over 50% in size
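In this qHTS, compounds that restore growth of yeast expressing TDP-43 appear as activators. Cells (OD600=0.02, galactose medium, raffinose-pregrown) are incubated with compound 24 hr at 30 deg C and growth is quantified by BacTiter-Glo.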
FUS suppressor = rescues growth of FUS-expressing yeast | S. cerevisiae FUS-expressing, growth rescue, OD600, 24 h | Potency, µM (highest dose often 76.6 µM), usual class: activators | actives 0.24% (n = 390,000) | AID 1347120;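 further: plate controls were DMSO vehicle for no effect and reference control for full effect; nearly all actives have a fitted effect of over 55% in size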
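Restored growth of FUS-toxic S. cerevisiae, read as 600 nm absorbance after 24 h at 30C in galactose medium (starting OD 0.005). Controls CP55940 and DMSO.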
PTAP TSG101 blk = blocks PTAP/TSG101 interaction to inhibit HIV-1 budding. Q99816. Fluorescence polarization, FITC-PTAP peptide / Tsg101 binding. Potency, µM (top dose mostly 115 µM), for the others: at the highest dose activity change, negative = inhibition, hits mostly inhibitors. 340,000 tested, under 10 active. AID 493005; active means well fitted inhibition curve with a large enough effect in the main read-out, with a control signal flat, not every such curve was filed as active; inconclusive means small, poorly fitted or top-dose-only effect, or effect the other way, or a change in a side signal; inactive means no such curve, though single readings can be large or run the other way; further: % of control where 0% means no effect
Target sequence (Q99816 whole entry, looked up): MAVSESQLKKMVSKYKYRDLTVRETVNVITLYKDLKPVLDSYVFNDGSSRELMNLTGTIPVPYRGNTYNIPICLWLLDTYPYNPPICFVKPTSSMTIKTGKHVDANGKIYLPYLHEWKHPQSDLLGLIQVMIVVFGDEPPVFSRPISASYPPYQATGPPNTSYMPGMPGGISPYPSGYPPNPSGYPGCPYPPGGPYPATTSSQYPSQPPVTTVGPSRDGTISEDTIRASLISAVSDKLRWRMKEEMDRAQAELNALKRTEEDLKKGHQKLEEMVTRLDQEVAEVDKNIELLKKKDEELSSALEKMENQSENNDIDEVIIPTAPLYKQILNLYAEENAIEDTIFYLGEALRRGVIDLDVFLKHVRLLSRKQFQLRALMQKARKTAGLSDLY
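FP read-out: FITC-PTAP peptide, 50 nM final, binding Tsg101 binding domain, 10 uM final; 20 min, r.t.; 10 mM HEPES pH 7.5, 0.15 M NaCl, 0.01% Tween 20, 3 mM EDTA, 0.1 mM TCEP.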
Abeta rescue = compounds reversing amyloid beta toxicity in yeast. yeast expressing A-beta42, growth rescue, OD600, 48 h; response scale: 0% DMSO, 100% iron-clioquinol control. Potency, µM (top dose mostly 46.1 µM), usual class: activators. actives 0.063% (n = 410,000). AID 1347071; further: nearly all actives have a fitted effect of over 55% in size
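Yeast growth medium received pinned compounds, then yeast cells expressing toxic A-beta were added; plates incubated at 30 C for 48 hr. Growth read as absorbance at 600 nm, normalized to DMSO and equimolar FeCl3 plus clioquinol controls.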
Active calls of the source: *; i = inactive; ? = inconclusive; · = no result given; [ ] = remark or other dose. Compounds with a hit are over-represented: about 2.1% of the library has one in this group of screens. Unless noted, the call rests on the fitted dose curve; in most records, active means well fitted curve in the direction sought with a large enough effect; inconclusive means small, poorly fitted or top-dose-only effect, or another doubt; inactive means no such curve, though single readings can be large; an effect the other way counts as inactive or inconclusive. Potency means the concentration at half of the fitted maximal effect.

SMILES | aSyn rescue | TDP43 rescue | FUS suppressor | PTAP TSG101 blk | Abeta rescue
CC(C)[C@H]1Cn2nnc(-c3ccccc3)c2Cn2c3ccccc3c(=O)n21 | · | · | i | · | ·
CCNc1nc(N)nc(-c2cc(Cl)ccc2O)n1 | 2% | 3.2µM* | i | -3% | i
O=S(=O)(Nc1ccc(Cl)cn1)c1ccc(Cl)cc1 | 6% | 11µM* | i | -11% | i
O=c1c2ccccc2nc(-c2ccccc2)n1Cc1ccccc1 | -8% | 22µM* | i | -1% | i
O=C(COc1ccc(C(=O)c2ccc(F)cc2)cc1)NCc1ccc(F)cc1 | 7% | 20µM* | · | -4% | i
O/N=C/c1ccc(OCc2ccccc2F)c(Cl)c1 | 0% | ? | i | -2% | i
COc1ccc(CN2C(=O)N(c3cccc(C)c3)C(=O)C2CC(=O)Nc2ccc(F)cc2)cc1OC (configuration not stated) | · | 32% | i | · | i
COCCSc1nnc(-c2cccnc2)n1Cc1ccccc1 | · | · | i | · | ·
COc1cc2nc(N3CCCCC3)nc(NC3CC3)c2cc1OC | -3% | · | · | · | ·
CCOC(=O)c1sc(NCCNc2nc(C)c(C(=O)OCC)s2)nc1C | 7% | -25% | i | -1% | i
O=C1C=C(c2cccc(Br)c2)C[C@@H](c2ccc3c(c2)OCO3)C1 | 13% | 11µM* | i | -10% | i
CCOc1cc(C)c(Cl)cc1S(=O)(=O)NCc1ccc2c(c1)OCO2 | 11% | 14µM* | i | -1% | i
CCc1nn2c(=O)cc(COc3ccc(/C=C(\C#N)C(=O)Nc4ccc(C)cc4)cc3)nc2s1 | · | 4% | i | · | i
O=C(CCCc1nc2ccccc2s1)NCc1ccccc1F | 11% | 8% | i | 2% | i
CC(C)c1ccc(C2c3c(-c4ccccc4O)n[nH]c3C(=O)N2CCc2ccccc2)cc1 (configuration not stated) | · | 13% | i | · | i
C=CS(=O)(=O)c1c2cc(OC)ccc2nc2ccc(OC)cc12 | -42% | 3.5µM* | · | ? | i
COc1cccc(NC(=O)C2CCN(c3nnc(C)c4c(C)n(-c5ccccc5)nc34)CC2)c1 | · | -14% | i | · | i
O=C(c1ccco1)N1CCN(c2nc3c(Cl)cccc3s2)CC1 | · | ? | i | · | i
O=C1[C@H]2[C@H](C=CC[C@H]2C(=O)N2CCN(c3ccccc3)CC2)CCN1Cc1ccc(Cl)c(Cl)c1 | ? | 6% | ? | -4% | i
COc1cccc(CNC(=O)CN2CCCc3ccccc32)c1 | · | · | i | · | ·
COc1ccc(OC)c(CCNC(=O)c2c3c(nc4ccccc24)C(=O)N(C2CCCCC2)C3)c1 | · | 6% | i | · | i
Cc1ccc2cc(C#N)c(N3CCCN(S(=O)(=O)c4ccccc4)CC3)nc2c1C | 9% | -13% | 6.3µM* | -1% | i
Cc1nn2c(C)c(C(=O)NCC(C)c3ccccc3)cnc2c1-c1ccccc1 (configuration not stated) | · | ? | i | · | i
S=C(NC1CC1)SCc1ccco1 | 7% | 28µM* | i | -6% | i
O=S(=O)(NC1c2cccc3cccc(c23)C1Sc1ncccn1)c1ccccc1 (configuration not stated) | 9% | 22µM* | i | 1% | i
SMILES | aSyn rescue | TDP43 rescue | FUS suppressor | PTAP TSG101 blk | Abeta rescue
CCC(=O)OCCCN1C(=O)CCC12CCC(C)CC2 (configuration not stated) | · | · | i | · | ·
CCCCCCCCN1C(=O)[C@H](CC(=O)NCCCN2CCCC2=O)C[C@@]2(C(=O)OC)CC(C)(C)CC=C12 | -11% | 35µM* | ? | · | i
O=[N+]([O-])c1ccc(F)cc1OCc1nc(-c2cccs2)no1 | 5% | 23% | i | 1% | i
CC(C)c1ccc(/C=N/Nc2ccc(C(=O)O)cc2)cc1 | -13% | 11µM* | i | -1% | i
Cc1ccc(COC[C@H](CC(C)C)N2CCN(C(=O)c3cccc(C(F)(F)F)c3)CCC2=O)cc1 | 12% | 16µM* | 4.5µM* | · | i
Cc1ccc(C(=O)Nc2cc3cc(Cl)ccc3oc2=O)cc1 | · | 22% | i | · | i
CN(C)S(=O)(=O)Oc1ccsc1C(=O)Nc1ccccc1Cl | 10% | 44% | i | -7% | i
CN(C(=O)c1ccc(COc2ccccc2Cl)o1)c1ccccc1 | -1% | 10µM* | i | -8% | i
C(=N\Nc1nc(Nc2ccccc2)nc(N2CCOCC2)n1)/c1c[nH]c2ccccc12 | 5% | 0% | 28µM* | -8% | i
O=C(O)c1ccc(/C=N/Nc2ccc(C(F)(F)F)cn2)cc1 | 6% | 8.9µM* | i | -7% | i
CCn1c(=O)c2cc(C(=O)NC3CCC(C)CC3)sc2c2ccccc21 (configuration not stated) | · | -2% | i | · | i
C=C(c1ccc2nc(NC(=O)OC)[nH]c2c1)c1cccs1 | 10% | 20µM* | · | 1% | i
COc1ccccc1-c1noc2ncnc(Nc3cccc(C)c3C)c12 | 7% | 18µM* | i | 0% | i
Cc1ccc(F)cc1NC(=O)c1c(-c2ccccc2)noc1C | 0% | 20µM* | i | -2% | i
CCOC(=O)c1nnc(-c2cccs2)nc1NC(C)C | 5% | 13µM* | i | -9% | i
Cc1ccc(C(=O)OC(C)C(=O)Nc2ccc(S(N)(=O)=O)cc2)cc1S(=O)(=O)N1CCOCC1 (configuration not stated) | 2% | -23% | i | 2% | i

Compound activity (PubChem)
